The values below come from PubChem BioAssay.

Records with an inconclusive call do not appear. The source made the active and inactive calls. Rule as the data show it, unless noted: active = percent of DMSO control GFP below about 86%; inactive = the rest, inconclusive results apart.

The nature of test [1]: yeast TOR pathway RPL19A-GFP modulators, primary screen, cell-based, S. cerevisiae, multiplex flow cytometry (AID 1862).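 Also: lower values mimic rapamycin by blocking the RPL19A rise seen in DMSO cells.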 Particulars: S. cerevisiae RPL19A-GFP strain, flow cytometry fluorescence, 3 h; at 10 µM; stronger effect = lower value. Background: Flow cytometry measures light scatter and fluorescence of single cells or particles in a stream.
Test [2] is described as follows: modulators of MEP2-GFP levels in yeast, primary screen, S. cerevisiae, multiplex flow cytometry (AID 1867;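 active = GFP response, as percent of the DMSO control, above the screen-wide mean plus 3 SD, about 139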;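 also: median GFP channel fluorescence of barcode-gated MEP2-GFP cells measured by flow cytometry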). The conditions noted are these: S. cerevisiae MEP2-GFP strain, 3 h, at 10 µM, stronger effect = higher value, 100% means same as DMSO wells.
Test [3] in a line: modulators of CIT2-GFP expression in yeast, primary screen, S. cerevisiae, GFP fusion, multiplex flow cytometry (AID 1870;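 active = percent response above a set limit, the screen-wide mean plus 3 SD, cut at about 130% in these data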;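 also: barcoded CIT2-GFP strain pooled with four other GFP strains with rapamycin as positive control; median GFP fluorescence per well over plate mean of DMSO wells so 100% = DMSO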). The conditions noted are these: 3 h, at 10 µM, stronger effect = higher value.
Test [4] can be described thus: modulators of LAP4-GFP expression in yeast, primary screen, S. cerevisiae, multiplex flow cytometry (AID 1873;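 active = GFP signal, as percent of the solvent control, above the screen mean plus 3 SD, about 149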). Particulars: 3 h, at 10 µM, stronger effect = higher value.
Test [5] in a line: modulators of AGP1-GFP expression in yeast TOR pathway, primary screen, cell-based, multiplex flow cytometry, S. cerevisiae (AID 1887;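 active = GFP signal above the screen-wide mean plus 3 SD, that is over about 124.5% of the solvent control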;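 also: AGP1-GFP fusion strain of S. cerevisiae within a five-strain barcoded multiplex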). Particulars: 3 h, at 10 µM, stronger effect = higher value.
Test [6] is described as follows: inhibitors of CD8+ T cell-vesicle binding, pilot screen, LFA-1/ICAM-1 modulator project, MLPCN validation set, flow cytometry (AID 2523;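 active = response below a set limit, under 55% cells CD8-positive and vesicle-bound, and CD8 cells' 90th-percentile brightness under 279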;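 as to vesicle binding response: mean PE anti-B7-1 fluorescence of CD8+ cells relative to row control; 100% = QL9-loaded vesicles with DMSO vehicle in the same plate row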). Particulars: 2C mouse CD8+ T cells, at 7 µM, stronger effect = lower value; double positive events: measured here: CD8+/vesicle+ event percentage.
Test [7] addresses Integrin beta-1 (Homo sapiens) + Integrin alpha-4 (Homo sapiens) (UniProt P13612+P05556). As to the kind of experiment: inhibition of HUTS-21 binding to VLA-4, pilot screen, VLA-4 allosteric modulator project, U937 cells, HUTS-21 mAb, flow cytometry, validation set (AID 2674;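 active = inhibition above 50%, about 3 SD of the validation set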;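 also: antibody binding induced by the VLA-4 ligand LDV present at three times its Kd; 0% = LDV ligand with antibody and no compound and 100% = antibody without LDV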). Particulars: HUTS-21 LIBS mAb binding, at 6.7 µM, stronger effect = higher value, binding induced by LDV ligand.
A short description of test [8]: superoxide lowering in aged yeast cells, pilot screen, validation compound set (AID 2706;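 active = superoxide response below 65% of plate, a cut near 3 SD across the whole screen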;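 also: yeast exposed to compound for one week at 30 degrees C before staining; 100% = mean of all compound wells on the same plate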). The conditions noted are these: S. cerevisiae aging, superoxide DHE fluorescence; at 10 µM; stronger effect = lower value.
Test [9] concerns the target Beta-adrenergic receptor kinase 1 (Homo sapiens) (UniProt P25098). As to the kind of experiment: GRK2 binders displacing RNA aptamer, biochemical, validation, human GRK2, bead flow cytometry (AID 488806;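 active = aptamer binding inhibition above 30%, about 3 SD of noise from non-fluorescent compounds; inactive = inhibition at or below 30%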). Particulars: bead-bound GRK2, FAM-aptamer displacement, at 10 µM, stronger effect = higher value.
Test [10] concerns the target Beta-2 adrenergic receptor (Homo sapiens) (UniProt P07550). The test can be described thus: beta2AR agonists driving receptor internalization, pilot screen, cell-based, FAP fluorogen, flow cytometry, validation set (AID 504459;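 active = percent response above 42, roughly 3 SD of non-fluorescent test compounds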;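 also: agonist-driven loss of surface beta2AR via internalization measured by FAP dye flow cytometry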). Particulars: Am2.2-beta2AR cells, FAP surface receptor flow cytometry; at 10 µM; stronger effect = higher value.
In test [11] the target is AP-2 complex subunit beta (Homo sapiens) (UniProt P63010). As to the kind of experiment: inhibitors of arrestin peptide binding to AP2, pilot screen, biochemical, validation set, GST-AP2 beads, flow cytometry (AID 504541;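 active = inhibition above 54%, about 3 SD of non-fluorescent compounds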;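 also: AP2 carries R879A mutation and is captured from E. coli lysate; bead-bound FITC arrestin peptide fluorescence measuring arrestin peptide binding to AP2; 0% = DMSO wells and 100% = excess unlabeled arrestin peptide control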). Particulars: FITC arrestin peptide, at 10 µM, stronger effect = higher value, AP2 beta2 appendage fragment, R879A mutant.
Sequence of AP-2 complex subunit beta (Homo sapiens) (P63010 whole entry, looked up, the tested form may be a part, one chain of several): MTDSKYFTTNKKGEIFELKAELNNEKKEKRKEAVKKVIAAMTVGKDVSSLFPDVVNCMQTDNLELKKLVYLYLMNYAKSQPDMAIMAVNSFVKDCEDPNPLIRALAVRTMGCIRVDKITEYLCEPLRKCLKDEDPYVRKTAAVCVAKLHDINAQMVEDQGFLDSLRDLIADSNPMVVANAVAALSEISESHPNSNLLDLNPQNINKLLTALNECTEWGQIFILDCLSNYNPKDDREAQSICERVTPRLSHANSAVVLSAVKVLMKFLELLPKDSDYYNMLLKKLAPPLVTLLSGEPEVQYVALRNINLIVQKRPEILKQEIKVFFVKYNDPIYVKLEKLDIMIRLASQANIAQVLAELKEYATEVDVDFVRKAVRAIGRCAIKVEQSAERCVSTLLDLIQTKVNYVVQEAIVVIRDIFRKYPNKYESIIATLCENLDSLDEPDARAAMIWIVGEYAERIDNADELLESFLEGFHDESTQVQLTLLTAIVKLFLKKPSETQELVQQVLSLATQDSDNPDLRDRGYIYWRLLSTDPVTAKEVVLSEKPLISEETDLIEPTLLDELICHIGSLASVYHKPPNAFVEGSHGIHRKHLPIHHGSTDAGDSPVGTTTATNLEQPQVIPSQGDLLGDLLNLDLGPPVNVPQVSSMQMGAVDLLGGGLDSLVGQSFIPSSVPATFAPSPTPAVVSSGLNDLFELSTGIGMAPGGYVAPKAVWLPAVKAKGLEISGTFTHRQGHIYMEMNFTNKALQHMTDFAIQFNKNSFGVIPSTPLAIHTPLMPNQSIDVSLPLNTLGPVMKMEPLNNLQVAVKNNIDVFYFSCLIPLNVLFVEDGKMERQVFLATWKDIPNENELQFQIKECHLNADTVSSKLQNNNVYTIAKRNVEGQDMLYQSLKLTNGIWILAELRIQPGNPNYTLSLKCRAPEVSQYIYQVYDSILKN
Test [12] can be described thus: yeast V-ATPase proton transport modulators, S. cerevisiae, pHLuorin, HTS validation (AID 504600; in the data active = response above about 15%;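 also: plate controls were DMSO for no effect and reference compound for full effect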). The conditions noted are these: S. cerevisiae pHLuorin cytosolic pH, at 10 µM, stronger effect = higher value.
The test system of test [13] is anti-desmoglein-3 scFv antibody binding to human DSG3. As to the kind of experiment: inhibitors of anti-DSG3 scFv binding to DSG3, pilot screen, biochemical, validation compound set, bead-based, flow cytometry (AID 588368;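 active = binding below the plate cutoff, the plate median minus 3 SD, with a reading above zero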;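 also: signal is the median channel fluorescence of bead-bound GFP antibody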). Particulars: Protein G beads, DSG3-Fc, scFv-GFP binding, at 10 µM, stronger effect = lower value.
A short description of test [14]: inhibitors of fungal efflux pumps CDR1, CDR2, MDR1, pilot screen, validation compound set, multiplex, phenotypic (AID 588506;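 active = efflux inhibition above 0.42, the validation set average plus 4 SD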;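 also: Nile Red retained in cells so higher fluorescence means more efflux inhibition; 0 = negative control wells and 1 = enniatin B 25 µM full block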). Particulars: S. cerevisiae pump-expressing triplex, Nile Red efflux flow cytometry; at 10 µM; stronger effect = higher value; the pumps come from Candida albicans.
Test [15] has as its target ATP-binding cassette sub-family B member 6 (Homo sapiens) (UniProt Q9NP58). The test can be described thus: ABCB6 transporter inhibitors, pilot screen, K562-ABCB6 cells, flow cytometry, validation set (AID 588550;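 active = inhibition above the screen-wide mean plus 3 SD, about 51%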;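 also: 0% = DMSO wells and 100% = benzethonium chloride 70 µM positive control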). The conditions noted are these: K562-ABCB6 porphyrin accumulation, 1 h, at 10 µM, stronger effect = higher value.
The nature of test [16]: promoters of myeloid differentiation in arrested cells, primary screen, cell-based, GFP/MAC1 double positive, flow cytometry, validation set (AID 588685;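 active = differentiation response of at least 50%, scaled between solvent and reference control, from cells with both markers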;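 also: compound exposure lasts four days before antibody staining and flow analysis; 0% = DMSO wells and 100% = 5 µM fulvestrant positive control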). The conditions noted are these: ER-HoxA9 marrow cells, stronger effect = higher value, normalized: vehicle 0, fulvestrant 100.

Sequence of Integrin beta-1 (Homo sapiens) + Integrin alpha-4 (Homo sapiens) (P05556 whole entry, looked up): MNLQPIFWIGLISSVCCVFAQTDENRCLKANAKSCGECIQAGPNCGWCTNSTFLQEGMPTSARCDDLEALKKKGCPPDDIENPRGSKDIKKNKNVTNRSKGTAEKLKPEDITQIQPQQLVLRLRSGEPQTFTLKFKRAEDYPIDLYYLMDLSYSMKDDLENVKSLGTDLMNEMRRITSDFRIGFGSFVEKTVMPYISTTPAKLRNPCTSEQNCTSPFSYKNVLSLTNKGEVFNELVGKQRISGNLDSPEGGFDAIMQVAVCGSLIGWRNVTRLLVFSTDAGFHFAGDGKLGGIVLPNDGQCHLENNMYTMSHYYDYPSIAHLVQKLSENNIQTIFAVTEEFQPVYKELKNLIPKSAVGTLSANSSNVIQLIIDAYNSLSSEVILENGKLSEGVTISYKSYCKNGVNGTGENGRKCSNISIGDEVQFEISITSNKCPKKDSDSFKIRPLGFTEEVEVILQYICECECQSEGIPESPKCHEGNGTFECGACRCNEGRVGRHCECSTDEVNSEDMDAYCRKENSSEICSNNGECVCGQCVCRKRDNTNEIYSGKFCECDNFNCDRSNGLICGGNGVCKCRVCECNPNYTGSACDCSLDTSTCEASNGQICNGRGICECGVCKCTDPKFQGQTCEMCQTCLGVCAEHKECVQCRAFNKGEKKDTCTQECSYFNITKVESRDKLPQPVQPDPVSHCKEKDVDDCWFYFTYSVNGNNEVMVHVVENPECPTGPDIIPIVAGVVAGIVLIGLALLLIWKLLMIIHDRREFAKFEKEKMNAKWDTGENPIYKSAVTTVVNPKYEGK
Sequence of Integrin beta-1 (Homo sapiens) + Integrin alpha-4 (Homo sapiens) (P13612 whole entry, looked up): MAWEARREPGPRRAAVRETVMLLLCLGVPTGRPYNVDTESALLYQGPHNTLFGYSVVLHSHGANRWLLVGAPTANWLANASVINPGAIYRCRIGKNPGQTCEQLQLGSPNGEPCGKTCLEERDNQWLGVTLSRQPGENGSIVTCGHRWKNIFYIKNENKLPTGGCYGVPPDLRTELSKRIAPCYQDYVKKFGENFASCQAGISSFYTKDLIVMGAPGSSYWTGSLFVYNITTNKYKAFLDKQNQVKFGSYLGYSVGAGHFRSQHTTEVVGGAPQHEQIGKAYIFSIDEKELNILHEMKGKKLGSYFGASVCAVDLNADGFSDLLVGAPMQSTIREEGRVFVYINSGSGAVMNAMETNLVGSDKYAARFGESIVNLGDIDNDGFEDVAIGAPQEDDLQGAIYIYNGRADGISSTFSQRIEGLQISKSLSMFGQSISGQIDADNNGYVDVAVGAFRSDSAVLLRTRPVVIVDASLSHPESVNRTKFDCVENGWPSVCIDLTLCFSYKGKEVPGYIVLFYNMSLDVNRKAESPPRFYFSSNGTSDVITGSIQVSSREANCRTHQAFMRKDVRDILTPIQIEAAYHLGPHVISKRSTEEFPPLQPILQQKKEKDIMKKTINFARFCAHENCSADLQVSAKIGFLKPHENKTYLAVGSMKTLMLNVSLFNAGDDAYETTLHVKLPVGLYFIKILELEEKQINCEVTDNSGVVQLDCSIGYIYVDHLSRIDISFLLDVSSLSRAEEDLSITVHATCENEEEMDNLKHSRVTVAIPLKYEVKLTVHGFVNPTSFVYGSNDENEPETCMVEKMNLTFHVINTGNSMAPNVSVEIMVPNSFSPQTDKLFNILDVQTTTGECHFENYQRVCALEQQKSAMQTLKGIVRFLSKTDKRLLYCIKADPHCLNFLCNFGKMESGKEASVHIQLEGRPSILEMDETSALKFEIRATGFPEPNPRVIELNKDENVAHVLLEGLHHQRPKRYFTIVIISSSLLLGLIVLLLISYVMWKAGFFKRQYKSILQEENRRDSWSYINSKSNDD
Sequence of Beta-2 adrenergic receptor (Homo sapiens) (P07550 whole entry, looked up): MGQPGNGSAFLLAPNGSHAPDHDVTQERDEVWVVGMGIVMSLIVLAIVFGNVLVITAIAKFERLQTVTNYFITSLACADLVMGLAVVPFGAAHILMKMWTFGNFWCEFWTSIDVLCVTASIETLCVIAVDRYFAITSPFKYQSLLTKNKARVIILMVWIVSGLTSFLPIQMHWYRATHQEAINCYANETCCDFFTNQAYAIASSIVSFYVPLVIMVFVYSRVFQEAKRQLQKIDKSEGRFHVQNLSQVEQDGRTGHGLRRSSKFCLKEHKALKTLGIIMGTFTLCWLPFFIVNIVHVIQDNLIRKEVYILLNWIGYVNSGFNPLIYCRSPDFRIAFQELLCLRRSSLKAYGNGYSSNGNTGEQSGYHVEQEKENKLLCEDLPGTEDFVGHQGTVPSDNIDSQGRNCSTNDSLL
Sequence of Beta-adrenergic receptor kinase 1 (Homo sapiens) (P25098 whole entry, looked up): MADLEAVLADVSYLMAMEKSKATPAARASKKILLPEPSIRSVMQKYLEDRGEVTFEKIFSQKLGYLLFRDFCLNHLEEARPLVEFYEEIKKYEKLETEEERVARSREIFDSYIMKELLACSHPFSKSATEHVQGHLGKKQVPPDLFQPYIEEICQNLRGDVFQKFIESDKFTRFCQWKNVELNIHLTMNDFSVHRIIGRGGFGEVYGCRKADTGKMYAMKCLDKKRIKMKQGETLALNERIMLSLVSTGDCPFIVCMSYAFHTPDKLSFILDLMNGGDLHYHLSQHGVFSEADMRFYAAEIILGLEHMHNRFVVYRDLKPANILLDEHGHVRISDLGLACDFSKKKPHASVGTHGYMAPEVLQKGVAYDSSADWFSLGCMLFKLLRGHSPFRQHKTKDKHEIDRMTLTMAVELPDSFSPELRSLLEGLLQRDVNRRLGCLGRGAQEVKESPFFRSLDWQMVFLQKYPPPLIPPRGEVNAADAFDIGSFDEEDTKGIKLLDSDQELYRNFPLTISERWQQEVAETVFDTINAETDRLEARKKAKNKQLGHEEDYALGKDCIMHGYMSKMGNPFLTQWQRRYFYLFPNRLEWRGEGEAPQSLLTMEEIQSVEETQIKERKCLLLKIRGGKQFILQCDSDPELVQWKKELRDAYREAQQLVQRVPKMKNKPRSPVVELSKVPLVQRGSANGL
Sequence of ATP-binding cassette sub-family B member 6 (Homo sapiens) (Q9NP58 whole entry, looked up): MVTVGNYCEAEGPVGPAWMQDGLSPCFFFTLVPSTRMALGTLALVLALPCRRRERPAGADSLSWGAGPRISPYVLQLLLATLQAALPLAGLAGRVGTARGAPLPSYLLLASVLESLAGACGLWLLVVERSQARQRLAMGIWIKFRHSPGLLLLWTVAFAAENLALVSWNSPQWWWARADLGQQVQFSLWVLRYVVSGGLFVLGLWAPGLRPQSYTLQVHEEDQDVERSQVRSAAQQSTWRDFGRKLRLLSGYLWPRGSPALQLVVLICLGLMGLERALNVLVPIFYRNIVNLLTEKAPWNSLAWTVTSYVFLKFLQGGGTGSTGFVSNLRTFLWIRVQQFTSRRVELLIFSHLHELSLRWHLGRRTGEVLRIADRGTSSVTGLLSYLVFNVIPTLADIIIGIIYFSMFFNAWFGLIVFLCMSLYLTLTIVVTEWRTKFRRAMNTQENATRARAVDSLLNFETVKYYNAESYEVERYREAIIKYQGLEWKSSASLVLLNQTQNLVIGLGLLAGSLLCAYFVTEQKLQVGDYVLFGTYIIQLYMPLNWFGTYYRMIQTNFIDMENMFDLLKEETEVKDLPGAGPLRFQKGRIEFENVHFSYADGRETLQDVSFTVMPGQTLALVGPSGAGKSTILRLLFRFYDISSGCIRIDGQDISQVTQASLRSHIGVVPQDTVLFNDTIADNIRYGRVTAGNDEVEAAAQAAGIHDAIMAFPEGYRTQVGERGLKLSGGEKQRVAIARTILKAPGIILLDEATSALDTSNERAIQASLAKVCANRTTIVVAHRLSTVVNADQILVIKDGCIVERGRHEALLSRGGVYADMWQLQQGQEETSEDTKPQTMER

By inhibition is commonly meant the drop in the measured response relative to a control, in per cent. Take `O=C1CCCC(=O)C1=Cc1c[nH]c2ccccc12`: the percent of DMSO control GFP in test [1] was 97.9% (inactive). Besides, the GFP response vs DMSO was 102% (inactive) in test [2] and 112% (inactive) in test [4]. Moreover, in [3], the percent response of DMSO control is 95.1% (inactive). In addition, in [5], the GFP response, % of DMSO is 106% (inactive). The compound further showed a double positive events in test [6] of 62%. In addition, the vesicle binding response in [6] is 226% (inactive). The figures for the inhibition in test [7], in test [11] and in test [15] were 9.95% (inactive), 7.17% (inactive) and -6% (inactive), respectively. The superoxide response (% of plate) in test [8] is 108% (inactive). Further, in test [9], the aptamer binding inhibition is 3% (inactive). Besides, the response in [10] was 28.4% (inactive); in [12], 5.91% (inactive). Moreover, in test [13], the binding (% of control) is 98.5% (inactive). Moreover, in [14], the efflux inhibition (fraction of control) is 0 (inactive). Also, in [16], the differentiation response is 5.85% (inactive).

Take `C[N+]1(C2CCC3CCCC2C3O)CCCCC1` (stereo not drawn): in test [1], the percent of DMSO control GFP was 108% (inactive). The figures for the GFP response vs DMSO in test [2] and in test [4] were 100% (inactive) and 82.8% (inactive), respectively. Moreover, the percent response of DMSO control in test [3] was 115% (inactive). Moreover, the GFP response, % of DMSO in test [5] is 103% (inactive). For the same compound, in test [6], the double positive events was 64.9%. For the same compound, the vesicle binding response in test [6] was 326% (inactive). Moreover, the inhibition in [7] was -2.53% (inactive); in [11], -10.4% (inactive); in test [15], 32% (inactive). Further, the superoxide response (% of plate) in test [8] was 94.2% (inactive). Besides, the aptamer binding inhibition in test [9] was 1% (inactive). Also, the results for the response in [10] and in test [12] were -9.71% (inactive) and 3.03% (inactive), respectively. Further, the binding (% of control) in test [13] is 99.3% (inactive). For the same compound, the efflux inhibition (fraction of control) in test [14] was -0.1 (inactive). Further, the differentiation response in [16] is 4.15% (inactive).

For `COc1cc(CO)ccc1OCc1nnnn1-c1ccc(C)cc1`, in test [1], the percent of DMSO control GFP was 102% (inactive). For the same compound, the figures for the GFP response vs DMSO in test [2] and in test [4] were 105% (inactive) and 95.9% (inactive), respectively. For the same compound, in test [3], the percent response of DMSO control was 102% (inactive). The GFP response, % of DMSO in test [5] was 101% (inactive). This compound also showed a double positive events in test [6] of 58.4%. The vesicle binding response in test [6] is 163% (inactive). Moreover, the figures for the inhibition in test [7], in [11] and in [15] were 2.93% (inactive), -5.08% (inactive) and -8% (inactive), respectively. In addition, the superoxide response (% of plate) in test [8] is 107% (inactive). For the same compound, the aptamer binding inhibition in test [9] is -1% (inactive). Further, the response in [10] was 6.38% (inactive); in [12], 10.4% (inactive). For the same compound, in test [13], the binding (% of control) was 97.3% (inactive). The efflux inhibition (fraction of control) in [14] is 0.64 (active). The differentiation response in test [16] is -1.65% (inactive).

In the case of `COc1ccccc1/C=C/C(=O)c1c2c(c(C)[nH]c1=O)CCCC2`, the percent of DMSO control GFP in test [1] is 97.8% (inactive). Further, the GFP response vs DMSO in test [2] was 96.6% (inactive); in test [4], 104% (inactive). In [3], the percent response of DMSO control is 96.4% (inactive). The GFP response, % of DMSO in test [5] was 114% (inactive). In addition, the double positive events in test [6] was 65.9%. Besides, in test [6], the vesicle binding response is 192% (inactive). Further, the inhibition in test [7] was 17.6% (inactive); in test [11] it was 1.34% (inactive); in test [15], 4% (inactive). For the same compound, in [8], the superoxide response (% of plate) is 107% (inactive). Besides, the aptamer binding inhibition in test [9] is 8% (inactive). Moreover, the response is -4.6% (inactive) in test [10] and 17.4% (active) in [12]. Further, the binding (% of control) in [13] is 106% (inactive). For the same compound, the efflux inhibition (fraction of control) in [14] was -0.13 (inactive). The differentiation response in test [16] was 15.7% (inactive).
